# Starred links: 1 amine or outer side, 2 acyl side, 3 side chain; linkers in the order of their positions; H or OH if unused. Positions of bridges follow the written chain, without caps; N, C: chain ends. Non-standard residues stand in square brackets, D forms with d. Residues, ends and D or L forms follow the SMILES beside them. Chains are numbered I, II in the order given. Actinocin(9to1) = Cc1c2oc3c(C)ccc(C(=O)[*:1])c3nc-2c(C(=O)[*:2])c(N)c1=O; NMeV = CN[CH](C(=O)O)C(C)C; Sar = CNCC(=O)O
# Assay: qHTS profiling of the MIPE4 collection as inhibitors of Plasmodium falciparum (DD2) proliferation (Rep 2) (AID 743346)
# Details: P. falciparum Dd2 in erythrocytes, SYBR Green DNA, 72 h; at 28.5 µM unless noted
# Summary of the method: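 Erythrocytes infected with P. falciparum (0.3% parasitemia, 2.5% hematocrit) incubated with compounds 72 h at 37 C, 5% CO2. Lysis with saponin/Triton buffer containing SYBR Green I, overnight at room temperature in the dark; DNA fluorescence (485/535 nm) normalised to 0.29 uM artemisinin and DMSO.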
row,SMILES,"parasite growth, % of control (lower = inhibition)"
1,COc1cc2c(cc1OC)[C@@H]1C(=O)c3ccc4c(c3O[C@@H]1CO2)C=CC(C)(C)O4,39.7%
2,Cn1c(Nc2ccc(C(F)(F)F)cc2)nc2cc(Oc3ccnc(-c4ncc(C(F)(F)F)[nH]4)c3)ccc21,19.4%
3,CC(C=CC1=C(C)CCCC1(C)C)=CC=CC(C)=CC(=O)Nc1ccc(O)cc1,18.5% [at 57.5 µM]
4,C#CCC(Cc1cnc2nc(N)nc(N)c2n1)c1ccc(C(=O)N[C@@H](CCC(=O)O)C(=O)O)cc1 (stereo partly specified),9.31%
5,Cc1ccccc1C(=O)Nc1ccc(C(=O)N2CCCC(O)c3cc(Cl)ccc32)c(C)c1 (stereo unspecified),46%
6,NC(=O)c1ncn([C@@H]2O[C@H](CO)[C@@H](O)[C@@H]2O)c1N,95.2%
7,N#Cc1ccc(COC[C@H]2O[C@@H](n3c(NCc4ccc(Cl)c(Cl)c4)nc4c(N)ncnc43)[C@@H](O)[C@@H]2O)cc1,23.2%
8,COc1ccc2cc([S+]([O-])Cc3ncc(C)c(OC)c3C)nc2c1,61.5%
9,O=C(O)CCCCC(CCSCc1ccccc1)SCc1ccccc1 (stereo unspecified),61.5%
10,N[C@H]1CN(c2c(F)cc3c(=O)c(C(=O)O)cn(C4C[C@@H]4F)c3c2Cl)CC12CC2 (stereo partly specified),27.8%
11,"Cc1c2oc3c(C)ccc(C(=O)NC4C(=O)NC(C(C)C)C(=O)N5CCCC5C(=O)N(C)CC(=O)N(C)C(C(C)C)C(=O)OC4C)c3nc-2c(C(=O)NC2C(=O)NC(C(C)C)C(=O)N3CCCC3C(=O)N(C)CC(=O)N(C)C(C(C)C)C(=O)OC2C)c(N)c1=O (stereo unspecified) (I: TVP[Sar][NMeV] / II: TVP[Sar][NMeV]; ester I:1-I:C, II:1-II:C; linker I:N-II:N via Actinocin(9to1); configuration not given here)",15.2%

# — PubChem BioAssay (NCATS)
